Here are results for 61 molecules from PubChem BioAssay AID1020 (Sanford-Burnham Center for Chemical Genomics, 2008).

Among all 200,000 compounds or so, about 240 (0.12%) were called active. What follows is part of a selection rich in actives, with near analogues and random picks from the rest. Values without a mark were called inactive. Cut-off read from the data, not from the text of the source: active = inhibition above about 50%; inactive = the rest.

The test system of this test is glucose-6-phosphate dehydrogenase [Leuconostoc mesenteroides]. The test is described as follows: bacterial G6PDH enzyme inhibition, coupled readout – biochemical, Leuconostoc mesenteroides enzyme, counter-screen for G6PDH-coupled screening assays (AID 1020). As to conditions: Purified L. mesenteroides G6PDH, diaphorase/resazurin coupled fluorescence, 45 min; at 5 µM; active compounds read high.
The inhibition is the relative decrease from the control value, in per cent. For the molecule `CCC(=O)Nc1sc(C(=O)Nc2ccccc2)c(C)c1C(=O)OC`, the inhibition is 7.8%.
In the case of `OCCC1CN(Cc2cccn2-c2nccs2)CCN1CCc1ccccc1` (stereo unspecified) it was 12.9%; in that of `COC(=O)Cc1ccc(NC(=S)NCc2ccccc2)cc1`, 12.1%; in that of `N#Cc1ncc(C(F)(F)F)cc1Oc1cccnc1`, 1.5%.
For `Cc1nc2ccc(NC(=S)N3CCC(C)CC3)cc2nc1C`, the inhibition was 29.3%.
In the case of `OC(COCc1ccco1)CN1CCN(c2ccccc2)CC1` (stereo unspecified) it was 12.4%.
In the case of `C=CCn1c(CCNC(=O)c2ccccc2F)nnc1SCC(=O)Nc1ccc(OC)cc1`, the inhibition was 0.9%.
In the case of `O=C(COC(=O)c1cc2c(s1)CCCC2)NCc1ccccc1Cl`, the inhibition is -30.3%.
As for `COC(=O)c1ccc(NC(=O)c2cc(Cl)ccc2OC)cc1`, the inhibition was 0.4%.
In the case of `CCn1c(=S)[nH]c2sc3c(c2c1=O)CCCCC3` it was -4.4%.
In the case of `Cc1ccc(C)c(-n2ccnc2SCC(N)=O)c1` it was 13.8%; in that of `Cc1ccc(C(=O)N2CC(=O)Nc3ccccc32)o1`, 2.3%; in that of `Cc1ccc(C(=O)c2ccc(N3CCN(C)CC3)c([N+](=O)[O-])c2)cc1`, 9.1%.
On to `OC(c1nnc(-c2ccccc2)o1)c1cccs1` (stereo unspecified), for which the inhibition was 10.6%.
In the case of `CCOC(=O)C1=C(c2ccc(OC)cc2)C(=O)c2ccccc2C1=O` it was 31.9%; in that of `CC(C)(C)CC(=O)Nc1nnc(SCC(=O)NCc2cccs2)s1`, 10.3%; in that of `CCOC(=O)c1c(C)[nH]c2c1-c1ccccc1C(=O)C2=O`, 55.3% (active).
In the case of `O=[N+]([O-])c1ccc(NCCCO)c(C(F)(F)F)c1` it was 1.5%; in that of `CCC1(CC)NC(=O)N(Cc2nc3ccccc3s2)C1=O`, 10.3%; in that of `CCOC(=O)c1c(NC(=O)CNC2CCCc3ccccc32)sc(C(N)=O)c1C` (stereo unspecified), 2.5%.
Turning to `CCOC(=O)C1=C(C)OC(N)=C(C#N)C1c1cncc(-c2ccc(F)cc2)c1` (stereo unspecified), the inhibition is 14.8%.
In the case of `C=CCn1c(CCNC(=O)c2cccs2)n[nH]c1=S` it was 10.1%; in that of `S=c1[nH]nc(-c2ccco2)n1/N=C/c1ccc(Br)s1`, 8.8%.
In the case of `CCNC(=O)c1ccc(OCC(=O)Nc2ccc(F)cc2)c(OC)c1` it was 0%.
As to `CCCCn1c(O)c(N=NC(=O)Cn2c(C(F)(F)F)nc3ccccc32)c2ccccc21`, the inhibition was 7.1%.
`Cc1cc(C)c(NC(=O)C[N+](C)(C)CC(O)COc2cccc3ccccc23)c(C)c1` (stereo unspecified): the inhibition is -0.6%.
Take `CCN1CCN(C(=O)c2ccc(CN(c3ccc(C)c(C)c3)S(C)(=O)=O)cc2)CC1`: the inhibition is 4.1%.
In the case of `COc1cc(NC(=O)c2cccnc2SC)cc(OC)c1` it was 5.3%.
In the case of `COc1ccc(Cl)cc1NC(=O)CNc1ccccc1F` it was -1.9%; in that of `CCOc1ccc(C(=O)Nc2cccc(-c3ccc4nncn4n3)c2)cc1`, 2.6%.
In the case of `COC(=O)c1ccc(NC(=O)CSc2nncc3ccc(OC)c(OC)c23)cc1` it was 2.5%.
As to `COCCCNC(=O)Cn1c(=O)n(Cc2ccccc2Cl)c(=O)c2cc(OC)c(OC)cc21`, the inhibition was 4.4%.
In the case of `Cc1cccc(-n2c(SCC(N)=O)nc3c(c2=O)C2(CCCCC2)Cc2ccccc2-3)c1` it was 7.9%; in that of `Cc1cccc(NC(=S)NCCN(C2CCCCC2)C2CCCC2)c1`, 3.8%; in that of `C=CCN(CC=C)S(=O)(=O)c1ccc(C(=O)Nc2nc3c(s2)CCc2ccccc2-3)cc1`, 8.4%.
With `CCC(C)NCC(=O)Nc1ccc([N+](=O)[O-])cc1C(=O)Nc1ccccc1F` (stereo unspecified), the inhibition was 4.8%.
In the case of `Cc1ccc(-c2cc(N)on2)cc1` it was 4.2%; in that of `ClC1(Cl)CC1CSc1ncn[nH]1` (stereo unspecified), 10.4%.
In the case of `CCOC(=O)c1oc2c(CN3CCN(C)CC3)c(O)ccc2c(=O)c1-c1ccc(Br)cc1` it was -12.6%; in that of `O=c1c([N+](=O)[O-])cccn1Cc1ccc(F)cc1Cl`, 8%.
In the case of `CC(O)c1cccc(NC(=O)Cc2cccc3ccccc23)c1` (stereo unspecified) it was 0.6%; in that of `CC(=O)Oc1cc2c(C(=O)NCCN3CCOCC3)c(C)oc2c2ccccc12`, 51% (active); in that of `CCN(CCCNC(=O)CSc1cc(=O)n(C)c2cc(Cl)ccc12)Cc1ccccc1`, -6.2%.
For `COc1ccccc1CNC(=O)C1Cc2ccccc2C(=O)O1` (stereo unspecified), the inhibition is 14.2%.
Take `CCOC(=O)c1c(C)[nH]c(=S)c(C#N)c1-c1ccccc1`: the inhibition was -20.7%.
As to `CCC(C)NCCOCCOc1ccc(Br)cc1C` (stereo unspecified), the inhibition was 6.6%.
In the case of `O=c1[nH]c2ccccc2n2c(-c3ccccc3)nnc12` it was 50% (active); in that of `Cc1ccc(N2C(=O)SC(N(CC(=O)O)c3ccc(C)cc3)C2=O)cc1` (stereo unspecified), 21.1%; in that of `O=C(/C=C/c1ccc(Cl)cc1)Nc1ccc(Br)cn1`, 7.2%.
As to `COc1ccc(C(C(=O)NC2CCCCC2)N(C(=O)Cc2c[nH]c3ccccc23)c2ccccc2)cc1OC` (stereo unspecified), the inhibition was 14.4%.
In the case of `O=C1c2cccc3c([N+](=O)[O-])ccc(c23)C(=O)N1CC1CCCO1` (stereo unspecified) it was 0.7%.
In the case of `CSc1c(SCc2ccccc2)cnn(Cc2ccccc2)c1=O` it was 5.1%.
Regarding `O=C(Nc1ccc(N2CCN(C(=O)c3cccs3)CC2)cc1)c1cccnc1Cl`, the inhibition was 5.3%.
In the case of `Cc1ccc(-c2nc(C)sc2CC(=O)OCC(=O)Nc2c(F)cccc2F)cc1`, the inhibition is -6.1%.
In the case of `CCc1nc(C)cn1S(=O)(=O)c1cc([N+](=O)[O-])ccc1Cl` it was 6.7%; in that of `COc1cc(C=O)c(Br)cc1OCC(=O)NCc1ccccc1`, 6.7%; in that of `COc1ccc([C@H]2[C@H](C(C)=O)N3N=Cc4ccccc4C3C23C(=O)OC(C)(C)OC3=O)cc1` (stereo partly specified), 4%.
In the case of `O=C(COc1cc(Cl)c(Cl)cc1Cl)NCCc1ccccn1`, the inhibition is 12.4%.
`O=C(COc1ccc(S(=O)(=O)NCc2ccccc2)cc1)N1CCOCC1`: the inhibition was 4.2%.
In the case of `Cc1nnnn1/C(=C\c1ccccc1)C(=O)OCC(=O)N1CC2(C)CC1CC(C)(C)C2` (stereo unspecified), the inhibition is -6.6%.
As to `CCO[C@H]1OC(C(=O)N2CCOCC2)=C[C@@H](c2ccc3c(c2)OCO3)[C@@H]1CCCO`, the inhibition is 9.9%.
